This passage reports log fold change Tl+ flux results from PubChem BioAssay.

Where “and” joins values, the source holds several entries; their conditions need not be identical. Identical values can stand only once. More than one record can exist for a structure, and the calls need not agree. Calls of active or inactive are those of the source.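 Rule for the calls: active = thallium flux through the channel raised or lowered by more than 3 SD from vehicle-only wells, actives on both sides; inactive = the rest.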

The test system of this assay is R275C/Slo1WT/beta2. Put plainly: BK channel mutant inhibitors and activators – cell-based, U2OS BacMam, thallium flux, beta subunits, selectivity assay, profiling panel (AID 1259406).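 Note: initial slope of Thallos dye fluorescence rise after thallium is added; log ratio against the mean of 0.3% DMSO vehicle wells on the same plate.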 Conditions: U2OS BacMam BK variants, at 30 µM.
As for `OCCN1CCN(CCCN2c3ccccc3Sc3ccc(C(F)(F)F)cc32)CC1`, the log fold change Tl+ flux was -0.0356 (inactive). As for `NS(=O)(=O)c1cc2c(cc1Cl)NC=NS2(=O)=O`, the log fold change Tl+ flux was 0.0443 (inactive). On to `O=C1C(CCS(=O)c2ccccc2)C(=O)N(c2ccccc2)N1c1ccccc1` (centres undefined), for which the log fold change Tl+ flux was 0.0214 (inactive). As to `Cc1ccc(-c2cc(C(F)(F)F)nn2-c2ccc(S(N)(=O)=O)cc2)cc1`, the log fold change Tl+ flux was -0.0385 (inactive). For `CN[C@H]1CC[C@@H](c2ccc(Cl)c(Cl)c2)c2ccccc21`, the log fold change Tl+ flux is 0.019 (inactive) and -0.2 (active).

For `Cc1ccccc1C(OCCN(C)C)c1ccccc1` (centres undefined), the log fold change Tl+ flux is 0.0116 (inactive) and 0.0357 (inactive). With `CCc1nc(N)nc(N)c1-c1ccc(Cl)cc1`, the log fold change Tl+ flux was -0.0705 (inactive). With `COc1cc2nc(N(C)CCCNC(=O)C3CCCO3)nc(N)c2cc1OC` (centres undefined), the log fold change Tl+ flux was 0.00335 (inactive). Then `CN(C)CCOC(c1ccc(Cl)cc1)c1ccccn1` (centres undefined), with -0.0144 (inactive). As to `N[C@@H](C(=O)N[C@@H]1C(=O)N2C(C(=O)O)=C(Cl)CS[C@H]12)c1ccccc1`, the log fold change Tl+ flux was -0.0279 (inactive).

As to `Nc1ncn([C@@H]2O[C@H](CO)[C@@H](O)[C@H]2O)c(=O)n1`, the log fold change Tl+ flux was -0.00199 (inactive). As for `NCc1ccc(S(N)(=O)=O)cc1`, the log fold change Tl+ flux is -0.0456 (inactive). For the compound `Cc1ncc([N+](=O)[O-])n1CC(C)O` (centres undefined), the log fold change Tl+ flux was 0.0129 (inactive). `Cc1ccc(C)c(OCCCC(C)(C)C(=O)O)c1`: the log fold change Tl+ flux was 0.088 (inactive).

In the case of `CN1CCCC(n2nc(Cc3ccc(Cl)cc3)c3ccccc3c2=O)CC1` (centres undefined), the log fold change Tl+ flux was 0.0667 (inactive). Take `NS(=O)(=O)c1cc2c(cc1C(F)(F)F)NC(Cc1ccccc1)NS2(=O)=O` (centres undefined): the log fold change Tl+ flux is -0.0386 (inactive). For the compound `COC1=CC(=O)C[C@@H](C)[C@]12Oc1c(Cl)c(OC)cc(OC)c1C2=O`, the log fold change Tl+ flux was 0.00636 (inactive).

On to `Cc1cn([C@H]2C[C@H](N=[N+]=[N-])[C@@H](CO)O2)c(=O)[nH]c1=O`, for which the log fold change Tl+ flux was 0.022 (inactive).

As to `CN(CCOc1ccc(CC2SC(=O)NC2=O)cc1)c1ccccn1` (centres undefined), the log fold change Tl+ flux is -0.0105 (inactive) and 0.0261 (inactive). As for `COc1ccc(OC)c(C(O)CNC(=O)CN)c1` (centres undefined), the log fold change Tl+ flux is 0.0391 (inactive). As for `OC(CCN1CCCC1)(c1ccccc1)C1CCCCC1` (centres undefined), the log fold change Tl+ flux is -0.0137 (inactive). On to `NC(=O)N1c2ccccc2CC(=O)c2ccccc21`, for which the log fold change Tl+ flux is 0.048 (inactive). With `CCCNCC(O)COc1ccccc1C(=O)CCc1ccccc1` (centres undefined), the log fold change Tl+ flux is 0.0285 (inactive). Take `C/C=C/C(=O)N(CC)c1ccccc1C`: the log fold change Tl+ flux was 0.00262 (inactive). For the compound `CCCCCCNC(=O)n1cc(F)c(=O)[nH]c1=O`, the log fold change Tl+ flux is -0.00804 (inactive).

Turning to `NC(=O)c1cnccn1`, the log fold change Tl+ flux is 0.0474 (inactive). Consider `CN(C)CCc1c[nH]c2ccc(C[C@H]3COC(=O)N3)cc12`, for which the log fold change Tl+ flux was 0.0342 (inactive). Then `COc1ccccc1OCC(O)COC(N)=O` (centres undefined), with 0.0176 (inactive). Then `COC(=O)Nc1nc2ccc(C(=O)c3ccccc3)cc2[nH]1`, with 0.008 (inactive). Then `CCn1cc(C(=O)O)c(=O)c2cc(F)c(N3CCN(C)CC3)cc21`, with 0.067 (inactive); and `Cn1cnc([N+](=O)[O-])c1Sc1ncnc2nc[nH]c12`, with 0.0598 (inactive); and `c1ccc2[nH]c(-c3cscn3)nc2c1`, with 0.0186 (inactive). As for `Cc1onc(-c2c(Cl)cccc2Cl)c1C(=O)N[C@@H]1C(=O)N2[C@@H]1SC(C)(C)[C@@H]2C(=O)O`, the log fold change Tl+ flux is -0.0106 (inactive). Consider `Clc1ccc2c(c1)C(N1CCNCC1)=Nc1ccccc1O2`, for which the log fold change Tl+ flux is 0.0256 (inactive). In the case of `CO[C@@]1(NC(=O)Cc2cccs2)C(=O)N2C(C(=O)O)=C(COC(N)=O)CS[C@@H]21`, the log fold change Tl+ flux is 0.00869 (inactive). Then `CCc1cccc2c3c([nH]c12)C(CC)(CC(=O)O)OCC3` (centres undefined), with 0.0472 (inactive); and `CC(C)(C)NCC(O)COc1cccc2c1C[C@H](O)[C@H](O)C2` (some centres undefined), with 0.00485 (inactive).

Turning to `O=S(=O)(O)CCS`, the log fold change Tl+ flux was 0.0106 (inactive). As for `O=c1[nH]cc(F)c(=O)[nH]1`, the log fold change Tl+ flux is 0.0575 (inactive).
